Screens deposited in PubChem by The Scripps Research Institute Molecular Screening Center.
LYPLA1 inh = blocks human lysophospholipase 1, a PME1 counter-screen. 320,000 tested, 0.16% active. O75608. recombinant LYPLA1, FP-Rh probe fluorescence polarization. inhibition, % at 5.9 µM. AID 2174;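 active = inhibition above the mean of all tested compounds plus 3 SD, set per campaign, cut at about 14% in these data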;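 also: inhibitors block serine hydrolase probe labeling of LYPLA1 so polarization falls; 0% = enzyme with DMSO and 100% = wells lacking LYPLA1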
LYPLA2 inh = counter-screen for PME1 inhibitors: inhibitors of human LYPLA2. AID 2177. 320,000 tested, 0.38% active. inhibition, % at 5.9 µM. recombinant LYPLA2, FP-Rh probe fluorescence polarization. O95372;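 active = inhibition above the screen-wide mean plus 3 SD, limit set per campaign, cut at about 26% in these data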;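 also: 0% = LYPLA2 with DMSO and 100% = wells lacking LYPLA2 enzyme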
PAFAH2 FP inh = PAFAH2 (human) inhibition. inhibition, % at 3.39 µM. 340,000 tested, 0.99% active. recombinant PAFAH2, FP-rhodamine activity probe, fluorescence polarization. Q99487. AID 492956;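 active = inhibition above the mean over all tested compounds plus 3 SD, cut at about 30% in these data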;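 also: inhibitors block probe labeling of enzyme so polarization drops; 0% = enzyme with DMSO and 100% = wells lacking PAFAH2 protein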
pPAFAH inh = pPAFAH (human) enzyme inhibition; Q13093; recombinant pPAFAH, FP-rhodamine probe fluorescence polarization; inhibition, % at 3.39 µM; 330,000 tested, 1.5% active; AID 463082;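 active = inhibition above the mean inhibition across the screen plus 3 SD, cut at about 25% in these data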;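 also: inhibitors block binding of the rhodamine activity-based probe so polarization drops; 0% = enzyme with DMSO and 100% = wells lacking pPAFAH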
Target sequence (Q13093 whole entry, looked up): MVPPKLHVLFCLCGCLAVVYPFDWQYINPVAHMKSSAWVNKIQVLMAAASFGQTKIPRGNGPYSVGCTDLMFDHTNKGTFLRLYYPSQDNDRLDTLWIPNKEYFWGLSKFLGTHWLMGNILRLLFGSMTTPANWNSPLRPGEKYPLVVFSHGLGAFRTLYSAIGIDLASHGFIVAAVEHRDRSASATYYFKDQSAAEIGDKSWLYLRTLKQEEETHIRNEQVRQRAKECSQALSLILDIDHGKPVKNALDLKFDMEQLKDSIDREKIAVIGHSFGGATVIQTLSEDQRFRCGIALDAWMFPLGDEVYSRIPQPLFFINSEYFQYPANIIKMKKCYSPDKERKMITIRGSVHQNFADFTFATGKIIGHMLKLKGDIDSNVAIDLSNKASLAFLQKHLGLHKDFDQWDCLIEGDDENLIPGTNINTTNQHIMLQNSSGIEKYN
PAFAH1B2 FP inh = blocks human PAF acetylhydrolase 1b catalytic subunit 2; recombinant PAFAH1B2, FP-rhodamine activity probe, fluorescence polarization; P68402; 340,000 tested, 1.2% active; inhibition, % at 3.39 µM;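 active = inhibition above the mean of all tested compounds plus 3 SD, cut at about 24% in these data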;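 also: 0% = enzyme with DMSO and 100% = wells lacking PAFAH1B2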
Target sequence (P68402 whole entry, looked up): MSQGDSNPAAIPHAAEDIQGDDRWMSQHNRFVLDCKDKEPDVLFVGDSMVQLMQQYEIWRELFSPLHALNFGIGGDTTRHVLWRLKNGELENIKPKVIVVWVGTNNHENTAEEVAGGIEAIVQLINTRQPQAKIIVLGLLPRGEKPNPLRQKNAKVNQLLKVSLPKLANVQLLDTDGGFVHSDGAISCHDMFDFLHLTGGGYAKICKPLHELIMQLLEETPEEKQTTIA
PAFAH1B3 inh = PAFAH1B3 (human) inhibition; 340,000 tested, 0.28% active; recombinant PAFAH1B3, FP-rhodamine probe, fluorescence polarization; inhibition, % at 3.39 µM; Q15102;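 active = inhibition above the screen-wide average of all tested compounds plus 3 SD, cut at about 25% in these data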;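 also: 0% = enzyme with DMSO only and 100% = wells lacking PAFAH1B3 protein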
PAFAH2 FP conf = confirmation of human PAFAH2 inhibitors; inhibition, % at 3.39 µM; shares compounds with PAFAH2 FP inh; AID 493030; recombinant PAFAH2, FP-rhodamine activity probe, fluorescence polarization; 2,300 tested, 65% active;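 active = mean inhibition over three repeats above a set limit taken from the earlier primary screen, cut at about 30% in these data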;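 also: inhibitor blocks binding of rhodamine activity probe so polarization falls; 0% = enzyme with DMSO and 100% = wells lacking PAFAH2 protein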
PAFAH1B3 confirm = confirmation of human PAFAH1B3 inhibitors | shares compounds with PAFAH1B3 inh | recombinant PAFAH1B3, FP-Rh activity-based probe, fluorescence polarization | inhibition, % at 3.39 µM | 390 tested, 30% active | AID 493032;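 active = average inhibition over triplicate runs above the hit cutoff set in the earlier primary screen, cut at about 25% in these data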;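 also: 0% = enzyme with DMSO and 100% = wells lacking PAFAH1B3 protein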
* hit, by the source's call; . = no result shown. Only some compounds are listed: those with a hit (about 2.9% of all), similar ones and a draw of the others.

SMILES | LYPLA1 inh | LYPLA2 inh | PAFAH2 FP inh | pPAFAH inh | PAFAH1B2 FP inh | PAFAH1B3 inh | PAFAH1B3 confirm | others
CC(C)c1ccc(OCC(=O)NNC(=S)NC(=O)c2ccco2)c(Br)c1 | -1.7 | -0.1 | 8.4 | 9.0 | 17.9 | 26.9* | 8.7
COC(=O)Nc1nnc(CCc2ccccc2)s1 | -1.6 | -8.6 | 0.0 | 0.4 | 3.9 | 1.1 | .
Cc1cc(C)cc(NC(=O)CSc2nc3c(c(=O)[nH]2)CN(Cc2ccc(F)cc2)CC3)c1 | -0.8 | 1.3 | 30.7* | 5.8 | 8.6 | 4.3 | . | PAFAH2 FP conf=17.0
CCOc1ncccc1C(=O)OCC(=O)Nc1ccc(Cl)cn1 | . | . | 46.2* | 24.0 | 2.9 | 5.7 | . | PAFAH2 FP conf=28.9
Nc1c(C(=O)NCc2ccc3c(c2)OCO3)nnn1Cc1ccc(Br)cc1 | 0.3 | -0.7 | 4.0 | -7.8 | 3.2 | -0.1 | .
O=C(COC(=O)c1cnccn1)c1ccc(Cl)cc1 | -3.2 | 2.0 | 3.9 | -0.2 | 4.3 | 0.4 | .
O=C1OC(/C(=C\Nc2cc(Cl)ccc2O)[N+](=O)[O-])c2ccccc21 (stereo unspecified) | -0.3 | 0.0 | 49.3* | 17.7 | 1.6 | 9.2 | . | PAFAH2 FP conf=45.6*
CCN(CC)c1ccc(NC(=O)CCNS(=O)(=O)c2ccc3c(c2)CCC(=O)N3)c(C)c1 | 3.1 | -3.8 | -1.1 | 8.4 | -1.4 | 3.2 | .
O=C1C(Cl)=C(Nc2ccc3cn[nH]c3c2)C(=O)c2ccccc21 | -0.4 | 14.9 | 18.8 | 11.1 | 15.0 | 38.2* | 27.3*
COc1ccc(-c2nc(CS(=O)CC(=O)NC3CCC(C)CC3)c(C)o2)cc1OC (stereo unspecified) | 2.5 | 4.5 | -2.5 | -1.5 | -4.0 | 4.7 | .
COc1ccc(C(=O)OCC(=O)Nc2ccc(Cl)cn2)cc1 | -0.6 | -2.0 | 56.2* | 5.6 | 2.5 | 0.9 | . | PAFAH2 FP conf=53.7*
Oc1oc(-c2ccccc2)nc1C=NCc1ccncc1 | -0.6 | -5.6 | 51.7* | 14.9 | 1.1 | 8.1 | . | PAFAH2 FP conf=36.7*
Cc1nc(S/C(=C\c2ccc(-c3ccc(C(=O)O)c(Cl)c3)o2)C(=O)O)n[nH]1 | . | . | 29.1 | . | 14.7 | 41.7* | 27.0*
CCOc1ccc(NC(=O)COC(=O)c2ccc3ncsc3c2)cc1OCC | . | . | -0.7 | . | -3.7 | 2.3 | .
CC(C)n1cnc2c(NCc3ccccc3)cc(N[C@H](C)CO)cc21 | . | . | 18.5 | 9.7 | 12.3 | 42.6* | 35.1*
COc1ccccc1CNS(=O)(=O)c1ccc2c(c1)CCCN2C(C)=O | -1.6 | 3.8 | 3.6 | 2.9 | 3.0 | 3.6 | .
COc1ccc(CNS(=O)(=O)c2ccc(-n3cnnn3)c(OC)c2)cc1 | 3.5 | 0.9 | -0.5 | 4.4 | 0.4 | 6.5 | .
COc1ccc(C(=O)NCCN=C2NS(=O)(=O)c3ccccc32)cc1 | -4.8 | -1.3 | 0.9 | 3.1 | 4.4 | 7.0 | .
O=C(NCc1cc(C(F)(F)F)cc(C(F)(F)F)c1)C1CC(c2ccccc2[N+](=O)[O-])=NO1 (stereo unspecified) | -0.7 | -4.8 | 3.6 | 1.4 | -1.3 | 5.6 | .
CN(C)c1ccc(NC2=C(Cl)C(=O)c3ccccc3C2=O)cc1 | 0.0 | 7.1 | 14.9 | 15.5 | 24.1 | 39.0* | 22.9
C=C(C)Cn1c(-c2ccccc2)nc2ccccc21 | -0.2 | 4.6 | -6.4 | -4.3 | 5.4 | 6.1 | .
COC(=O)c1c(NC(=O)/C=C/C(=O)O)sc(C)c1-c1ccc(C(C)C)cc1 | 2.0 | -3.4 | 1.7 | 19.9 | -4.9 | 1.0 | .
O=C(Cn1c(=S)[nH]c2ccccc2c1=O)N1CCN(c2ccccc2)CC1 | -1.1 | 2.2 | -24.7 | 6.7 | -13.9 | 25.7* | 10.9
Cc1ccc(C(=O)O/N=C/C2=C(Cl)c3ccccc3CC2)cc1 | -2.0 | -3.3 | 38.2* | 1.4 | 4.3 | 3.2 | . | PAFAH2 FP conf=70.1*
CCN(CC)c1ccc(NC(=O)COC(=O)c2cccs2)cc1 | 3.2 | 3.0 | 25.8 | 12.3 | 6.0 | 8.9 | .
SMILES | LYPLA1 inh | LYPLA2 inh | PAFAH2 FP inh | pPAFAH inh | PAFAH1B2 FP inh | PAFAH1B3 inh | PAFAH1B3 confirm | others
O=C(Cn1ncc(Cl)c(Cl)c1=O)N1CCc2ccccc21 | . | . | 10.2 | . | 0.3 | 27.6* | 21.9
CCOC(=O)c1c(NC(=O)c2ccco2)n(C2CCCCC2)c2nc3ccccc3nc12 | -0.4 | -4.1 | 15.9 | 6.5 | 19.7 | 58.8* | 19.6
CC(C)(C)c1nnc2sc(SCC(=O)c3ccc(Cl)cc3)nn2c1=O | 5.4 | 11.7 | -2.4 | 1.3 | 8.1 | 26.8* | 14.3
Nc1ccc(N=Nc2ccccc2)c(N)n1 | 1.2 | 8.0 | 0.7 | 1.8 | -0.6 | 8.8 | .
Cc1cc(C)c(-c2cc(NC(=O)COC(=O)c3ccc(CO)cc3)n(-c3ccccc3)n2)cc1C | -1.4 | 1.2 | 31.7* | 3.2 | -4.6 | -6.5 | . | PAFAH2 FP conf=23.3
CC(=O)N(C1=C(Cl)C(=O)c2ccccc2C1=O)C1CCCCC1 | 0.9 | 2.6 | 4.9 | 0.9 | 4.3 | 33.0* | 17.8
CC(C)CC(NC(=O)C(NC(=O)C1CCC(=O)N1C(=O)OCc1ccccc1)C(C)C)C(=O)N1CCCC1C(N)=O (stereo unspecified) | 1.3 | 1.4 | 39.6* | -3.5 | 2.1 | 1.1 | . | PAFAH2 FP conf=41.4*
COCCn1c(=NC(=O)c2ccc(S(=O)(=O)N3CCc4ccccc4C3)cc2)sc2cc(S(N)(=O)=O)ccc21 | -33.5 | -69.8 | -60.9 | -14.4 | -39.2 | -65.8 | .
CCOC(=O)NC(CC(=O)O)c1ccc(OCC)cc1 (stereo unspecified) | -0.8 | 2.7 | 2.1 | 3.0 | -0.8 | 8.0 | .
COC(=O)C[C@H]1c2ccccc2S(=O)(=O)N1c1cccc(OC)c1 | 1.0 | 5.7 | -0.1 | 0.7 | -4.7 | 11.0 | .
CN(CCC#N)C(=O)COC(=O)C1c2ccccc2Oc2ccccc21 | 1.9 | -6.2 | -9.6 | 2.5 | 3.6 | -4.0 | .
Cc1nc2ccc(C(=O)N/N=C/c3cc([N+](=O)[O-])ccc3O)cc2[nH]1 | -9.3 | -10.9 | 1.1 | 13.4 | 6.8 | 26.6* | 23.6
COc1ccc(CNC(=O)c2c(C)oc3c2C(=O)c2ccccc2C3=O)cc1 | -0.4 | -1.6 | 24.5 | -1.8 | 8.4 | 37.0* | 18.0
CC(=O)c1c(C)oc2c1C(=O)c1ccccc1C2=O | -1.5 | -0.1 | 3.6 | 0.4 | 6.9 | 27.6* | 20.9
C=CCn1c(O)c(N=Nc2ccccc2O)c2ccccc21 | -2.6 | 8.0 | 4.2 | 14.0 | 13.4 | 26.2* | 12.6
CN(O)/C=c1/ccc2c(n1)C(=O)C=CC=2 | -1.8 | 8.1 | 11.3 | 6.9 | 7.9 | 35.0* | 44.9*
COc1ccc(-c2cc(=O)c3c(O)cc(O)cc3o2)cc1 | -2.2 | -2.1 | 1.3 | 4.3 | -2.1 | 12.8 | .
O=C1c2ccccc2C(=O)c2c1oc(C(F)(F)F)c2C(=O)c1ccccc1 | -3.3 | -4.0 | 14.0 | 3.8 | 10.6 | 40.4* | 26.8*
O=C(COC(=O)C1CCCCC1)Nc1cccc(Br)c1 | -1.6 | 4.5 | 77.4* | 7.5 | -1.7 | 4.2 | . | PAFAH2 FP conf=70.8*
Cc1ccc(S(=O)(=O)N(C)C)cc1NC(=O)CN1C(=O)NC(Cc2c[nH]c3ccccc23)C1=O (stereo unspecified) | -1.6 | 0.1 | -1.6 | 1.4 | 7.8 | -2.0 | .
COc1cc(CCNC2=CC(=O)c3ncccc3C2=O)ccc1O | . | . | 13.3 | . | 11.0 | 34.9* | 22.3
CCCCCCCc1nc2nc(C)c(Br)c(=O)n2[nH]1 | -2.4 | -1.9 | 38.1* | 20.1 | 13.3 | 9.9 | . | PAFAH2 FP conf=34.9*
